Measured values as given in PubChem BioAssay (NCI).
This is part of a sample that, as a whole, favours compounds with a hit. Of some 83,000 tested, about 20% had one in any assay.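 Activity criterion: percent growth below 10, measured after cells in 96-well plates were exposed to a single compound concentration for 48 hours.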 A number with no mark means an inactive call. Active and inactive are the calls of the source.

Columns and labels:
Test in all cases: NCI-60 one-dose screen, 48 h (100 = growth as untreated, 0 = no growth, -100 = all killed)
Details in all cases: 10 µM unless noted
[1] = test system: SK-MEL-2 melanoma
[2] = test system: EKVX NSCLC
[3] = test system: SN12C renal
[4] = test system: UO-31 renal
[5] = test system: TK-10 renal
[6] = test system: ACHN renal
[7] = test system: CAKI-1 renal
[8] = test system: A498 renal
[9] = test system: CCRF-CEM leukemia
[10] = test system: SR leukemia
[11] = test system: RPMI-8226 leukemia
[12] = test system: OVCAR-8 ovarian
[13] = test system: OVCAR-5 ovarian
[14] = test system: OVCAR-4 ovarian
[15] = test system: SK-OV-3 ovarian
[16] = test system: IGROV1 ovarian
[17] = test system: OVCAR-3 ovarian
[18] = test system: HS 578T breast
[19] = test system: NCI/ADR-RES ovarian
[20] = test system: MOLT-4 leukemia

SMILES | growth [1] | growth [2] | growth [3] | growth [4] | growth [5] | growth [6] | growth [7] | growth [8] | growth [9] | growth [10] | growth [11] | growth [12] | growth [13] | growth [14] | growth [15] | growth [16] | growth [17] | growth [18] | growth [19] | growth [20]
O=C1/C(=C/c2cccc([N+](=O)[O-])c2)COc2ccc(O)c(O)c21 | -25.4% (active) | 34.7% | -71.3% (active) | -98.8% (active) | -48.5% (active) | -98.4% (active) | -67.5% (active) | 99.7% | 0.148% (active) | 8.03% (active) | -24.7% (active) | 5.45% (active) | -48.8% (active) | 15.3% | 68.9% | -21.6% (active) | -83.6% (active) | 6.86% (active) | 9.52% (active) | 
Cc1c(CC(=O)Nc2ccccc2)nnn1-c1ccccc1 | 107% | 104% | 108% | 88.2% | 101% | 109% | 97.5% | 108% | 105% | 103% | 103% | 105% | 108% | 115% | 110% | 106% | 115% | 102% | 99.5% | 
COC(=O)[C@H](C)NC(=O)c1ccc(NC(=O)c2[nH]c(C)c(Cl)c2Cl)c(OCCN)c1 | 121% | 103% | 97.5% | 98.2% | 112% | 99% | 96% | 88.9% | 97.8% |  | 96.9% | 96.2% | 106% | 113% | 106% | 104% | 108% | 101% | 107% | 91.2%
O=C1C=CC2(O)OC(c3ccccc3)CC(=O)C2=C1O (configuration not stated) | 102% | 89.1% | 78.9% | 62.7% | 126% | 97.8% | 86.5% | 96% | 46.1% | 56.2% | 64.3% | 82% | 96.4% |  | 106% | 90.9% | 1.12% (active) | 102% | 86% | 
N#CC1=C(N)Oc2c(ccc3ccccc23)C1c1cc2ccccc2n2nnnc12 (configuration not stated) | 12% | 52.1% | 27.3% | 25.9% | 37.3% | 22.7% | 31.6% | -2.46% (active) | -5.43% (active) | 3.88% (active) | -8.74% (active) | 26.6% | 39.4% | 65% | 12.5% | 33.3% | -20.7% (active) | 17.7% | 0.93% (active) | 
COc1ccc(NC(=O)c2ccc(NC3=C(c4ccc(Cl)cc4)C(=O)NC3=O)cc2)cc1 | 70.4% | 84.7% | 88.6% | 64.6% | 82.8% | 85.9% | 83.9% | 87.5% | 85.1% | 57.1% | 73.8% | 84.8% | 100% | 84.1% | 69.8% |  | 89.2% | 102% | 88.3% | 
CCN1C(=O)N(CC)C2C1NC(=S)N2/N=C/C=C/c1ccccc1 (configuration not stated) | 10.6% | 27.8% | 26.2% | 40.7% | 49.6% | 22.8% | 27.2% | -6.35% (active) | 2.75% (active) | 7.76% (active) | -8.74% (active) | 6.3% (active) | 59.6% | 46.9% | 20.4% | 21% | -8.49% (active) | 13.6% | 0.601% (active) | 
Cc1c2cnccc2c(C)c2c1c1cc(C(=O)O)ccc1n2C | -65.5% (active) | 16% | 0.942% (active) | -36.5% (active) | -7.59% (active) | -15% (active) | -6.62% (active) | -57.4% (active) | 5.53% (active) | 18.6% | -1.59% (active) | 5.83% (active) | 9.91% (active) | -4.45% (active) | -4.58% (active) | 0.419% (active) | 0.0817% (active) | 8.93% (active) | 3.03% (active) | 
CC(C)(C)c1ccc(C(=O)Nc2sc3c(c2C#N)CCC(=O)C3)cc1 | 12.8% | 19.1% | 9.18% (active) | -99% (active) | 24.3% | -84% (active) | -74.4% (active) | 89.8% | 8.53% (active) |  | -8.65% (active) | 16.6% | 21% | -73.8% (active) |  | 25.8% | -29.6% (active) | 30.5% | 9.31% (active) | 10.6%
N#C/C(=C/C=C/c1ccccc1)S(=O)c1ccccc1 (configuration not stated) | -15.9% (active) | -6.51% (active) | -52.5% (active) | -63.4% (active) | -89.8% (active) | -74.4% (active) | -25.6% (active) | -68.4% (active) | -5.68% (active) |  | -8.55% (active) | 14.1% | -55.4% (active) | 18.6% | 32.3% | 1.27% (active) | -82.2% (active) | 15.8% | 11.9% | -1.2% (active)
c1ccc2cc(Cn3cc[n+](Cc4ccc5ccccc5c4)c3)ccc2c1 | -11.5% (active) | 51.7% | 18.2% | 70.6% | 8.12% (active) | 90.6% | 96% | 75.9% | 21.7% |  | -0.408% (active) | 10.9% | 43% | 0.592% (active) | 33.2% | -2.69% (active) | 14.5% | 58.8% | 99.5% | 25%
CCn1c2ccccc2c2cc(C(O)c3cccc4ncccc34)ccc21 (configuration not stated) | 51.5% | 59.3% | 27.6% | 11.9% | 54.7% | 27.9% | 43% | 8.73% (active) | 8.21% (active) |  | -2.06% (active) | 20.8% | 48.7% | 45.4% | 69.1% | 19.1% | 1.86% (active) | 21.3% | -53.2% (active) | 13.5%
Cc1cc2c(C(C)C)c(O)c(O)c(/C=N/O)c2c(O)c1-c1c(C)cc2c(C(C)C)c(O)c(O)c(/C=N/O)c2c1O | -10.2% (active) | 27.2% | 43.7% | 24.7% | 0.867% (active) | 24% | 26.6% | 57.2% | 10.1% |  | 15% | 8.35% (active) | 48.3% | 28.7% | 18.2% | 38.5% | 25.6% | 41.9% | 44% | -7.59% (active)
COc1cc(C(=O)n2nc(NCCCc3ccccc3)c3cc(N)ccc32)cc(OC)c1OC | 87.6% | 87.3% | 99.3% | 68.6% | 97.7% | 91.3% | 92.6% | 88.7% | 69.4% |  | 69.5% | 82.8% | 93.3% | 105% | 104% | 110% | 101% | 111% | 68.4% | 78.6%
Cc1c(C(=O)C(SC(=S)N2CCOCC2)SC(=S)N2CCOCC2)nnn1-c1ccc([N+](=O)[O-])cc1 | 106% | 113% | 96.4% | 74.7% | 100% | 98% | 94.9% | 128% | 67.9% | 69.7% | 90.1% | 99.1% | 102% | 109% | 93.3% | 98% | 108% | 123% | 111% | 
